# Rows were chosen to be rich in hits. Some 1.4% of all compounds tested hit in one or more screens of this group.
# MCL1 BIM primary – inhibitors of human MCL1 binding to BIM-BH3 peptide; inhibition, % at 10.9 µM; AID 2057; 320,000 tested, 0.68% active; GST-MCL1 / FITC-Bim-BH3 fluorescence polarization; Q07820;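 active = inhibition above the mean inhibition of all tested compounds plus 3 SD, set per campaign, cut at about 40% in these data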;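 note: 0% = DMSO wells and 100% = unlabeled Bim-BH3 peptide control; higher means more loss of mP so more displacement of Bim peptide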
# Target sequence (Q07820 whole entry, looked up): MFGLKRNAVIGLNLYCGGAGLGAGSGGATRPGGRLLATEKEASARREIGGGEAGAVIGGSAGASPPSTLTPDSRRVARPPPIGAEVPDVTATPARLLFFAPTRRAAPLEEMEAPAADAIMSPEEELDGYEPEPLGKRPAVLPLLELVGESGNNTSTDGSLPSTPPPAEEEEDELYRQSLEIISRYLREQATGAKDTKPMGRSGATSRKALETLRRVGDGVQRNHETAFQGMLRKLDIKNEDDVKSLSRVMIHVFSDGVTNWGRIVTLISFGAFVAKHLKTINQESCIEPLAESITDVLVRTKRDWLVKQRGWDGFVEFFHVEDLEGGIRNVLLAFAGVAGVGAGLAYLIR
# MEX-5 binding – C. elegans MEX-5 TCR-2 RNA binding activity | Q9XUB2 | MEX-5/FITC-TCR2 RNA binding, fluorescence polarization; hits give low values | activity score (negative = inhibition of binding), % at 10 µM | 300,000 tested, 0.38% active | AID 1832;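 active = inhibition past about -25% in most replicates, and total fluorescence under double the plate's negative control median, limit read from the data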;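 note: 0% = DMSO and -100% = 5 µM competing unlabeled TCR2 RNA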
# GLD-1 TGE inh – GLD-1-TGE RNA interaction inhibition (C. elegans); purified GLD-1 + fluorescein TGE RNA, fluorescence polarization; inhibition, % at 5.96 µM; 320,000 tested, 0.44% active; AID 2280;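 active = percent inhibition above a per-plate cutoff, the plate mean of test compounds plus 3 SD, cut at about 30% in these data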;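 note: 0% = DMSO wells with GLD-1 and probe and 100% = wells lacking GLD-1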
# E coli Lon inh – inhibitors of E. coli Lon protease; 360,000 tested, 0.42% active; P0A9M0; inhibition, % at 7.94 µM; purified E. coli Lon protease, fluorescence polarization; AID 602123; in the data active = inhibition above about 13%, passing the limit was not always enough;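 note: 0% = enzyme with probe and DMSO and 100% = no enzyme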
# Bcl-xL primary – blocks human Bcl-xL binding to Bim BH3 peptide. Q07817. GST-Bcl-xL / FITC-Bim BH3 peptide fluorescence polarization. inhibition, % at 10.9 µM. 320,000 tested, 0.7% active. AID 2129;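 active = inhibition above the mean of all tested compounds plus 3 SD, cutoff set per campaign, cut at about 30% in these data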;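 note: 0% = DMSO wells and 100% = unlabeled Bim-BH3 peptide competitor; inhibitors lower millipolarization by displacing the labeled peptide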
# EBV gp42 inh – blocks Epstein-Barr virus glycoprotein 42 binding; Fluorescence polarization binding assay, mP read-out; inhibition, % (tested at 21.74 µM); Q1HVG2; 220,000 tested, 0.42% active; in the data active = inhibition above about 50%
# Target sequence (Q1HVG2 whole entry, looked up): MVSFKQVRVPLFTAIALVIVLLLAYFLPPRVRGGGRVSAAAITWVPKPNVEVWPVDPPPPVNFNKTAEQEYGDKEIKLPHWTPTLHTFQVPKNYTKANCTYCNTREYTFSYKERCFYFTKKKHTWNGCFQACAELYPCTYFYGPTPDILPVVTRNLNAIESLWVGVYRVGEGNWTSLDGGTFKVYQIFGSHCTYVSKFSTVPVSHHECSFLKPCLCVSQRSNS
# An asterisk follows results filed as active; / = no result given.
SMILES,MCL1 BIM primary,MEX-5 binding,GLD-1 TGE inh,E coli Lon inh,Bcl-xL primary,EBV gp42 inh
O=C1C2C3C=CC(C3=C(c3ccccc3)c3ccccc3)C2C(=O)N1Cc1ccccc1 (stereo not given),4,0,6,7,6,63*
COc1ccc(CC(=O)OCC(=O)Nc2ccc3[nH]c(=O)[nH]c3c2)cc1OC,/,/,/,4,/,/
COc1ccc(-n2nc3c(=O)[nH][nH]c3cc2=O)cc1,20,-79*,-6,0,20,-17
CCOC(=O)C1=C(C)NC(=O)CC1c1cc(OC)c(OC)cc1Br (stereo not given),-2,-2,-8,1,0,4
C[n+]1cccc(C2C(C#N)=C(N)Oc3c2ccc2ccccc32)c1 (stereo not given),30,-9,5,8,39*,15
CC(/C=C/c1ccc(N(C)C)cc1)=N/N=C1/NC(=O)CC(C(=O)Nc2ccc(Cl)cc2)S1 (stereo not given),-33,3,-12,-64,-7,-50
Cc1cccc(NC(=O)CCS(=O)(=O)c2ccc3c(c2)NC(=O)CS3)n1,35,1,23,11,31*,/
CCC1(C)Cc2ccccc2/C(=C/C(=O)N2CCCCC2)N1 (stereo not given),31,-1,12,7,31*,8
CC1Cc2ccccc2N1C(=O)CN1CCC(n2nnc3cc(C(F)(F)F)ccc32)CC1 (stereo not given),0,2,-2,-10,0,100*
O=S(=O)(Nc1cccc(S(=O)(=O)N2CCCCCC2)c1)c1ccccc1,-3,0,-2,4,3,-5
O=C(/C=C/c1ccc(OCCCF)cc1)Nc1ccnc(-c2cccnc2)n1,-9,-51*,-16,-15,-3,-29
COc1cccc(/C(O)=C/c2nc3ccc(C(=O)NCCc4ccc(Cl)cc4)cc3[nH]c2=O)c1,/,-49*,/,-25,/,107*
O=S(=O)([N-]c1nc2ccccc2nc1-[n+]1ccc(CCCc2ccccc2)cc1)c1cccs1,25,-29*,17,14,30,36
CC1=CC(C#N)(C#N)C(C#N)(C#N)C(c2ccccc2)N1 (stereo not given),151*,-53*,119*,/,145*,114*
COC(=O)c1c(C(=O)OC)c2ccccn2c1C(=O)c1ccccc1,-8,0,7,-5,4,/
Cc1ccc([N+](=O)[O-])cc1S(=O)(=O)Nc1ccc(O)c(Sc2ncn[nH]2)c1,19,-40*,-2,-6,12,/
COc1ccc(OC)c(NC(=O)COC(=O)COc2ccc(Nc3ccccc3)cc2)c1,/,/,6,1,/,/
CC(=Nc1ccccc1)c1sc2ccccc2c1O,-15,-3,-93,-23,-12,-7
CCOc1cc(/C=C/c2cccc[n+]2C)ccc1OCC(=O)Nc1ccc(C)cc1,-19,-43*,7,-6,-10,/
Cn1nc(C(F)(F)F)c2cc(C(=O)Nc3ccc(C(F)(F)F)cc3)sc21,5,-1,0,1,2,-13
COC(=O)c1ccc(Cn2c(C)c(C(=O)NCc3cccs3)sc2=O)o1,/,/,/,5,/,/
O=C(COC(=O)C1CC1)Nc1ncc(C(F)(F)F)cc1Cl,26,-7,26,8,32*,-18
Cc1ccc(C(=O)NC2CC(C)(C)NC(C)(C)C2)cc1S(=O)(=O)N1CCCCC1,7,0,0,4,4,/
Cc1ccc(-c2cc(C(=O)Nc3cc(C)on3)no2)cc1,28,0,47*,-2,37*,11
Cc1cc([N+](=O)[O-])nn1CC(=O)NNC(=S)Nc1ccc([N+](=O)[O-])cc1,-3,-37*,6,2,2,5
SMILES,MCL1 BIM primary,MEX-5 binding,GLD-1 TGE inh,E coli Lon inh,Bcl-xL primary,EBV gp42 inh
O=[N+]([O-])c1ccc(N=Nc2ncc[nH]2)cc1,/,-32*,/,-20,/,/
CC(C)C(=O)N1CCCC1(C)C(=O)Nc1cccc(Oc2ccccc2)c1 (stereo not given),/,/,/,1,/,/
C/C(=N/OC(=O)c1ccc(C)cc1)c1cccs1,14,-2,-7,2,6,-15
Cc1ccc(/C=C(\C#N)C(=O)Nc2c(C)cccc2C)s1,-42,-46*,-32,-34,-29,-48
CN(C)c1ccc(/C=N/NC(=O)c2ccc(NC(=O)c3ccccc3)cc2)cc1,33,-1,17,-1,32*,-4
CCC1=NN2C(=N)/C(=C\c3ccc(OCc4cc(=O)n5nc(CC)sc5n4)c(OC)c3)C(=O)N=C2S1,/,5,/,6,/,63*
CCOC(=O)CN(C(=O)CSc1nnc(CNc2ccc(F)cc2)n1C)c1ccccc1,-9,1,45*,-6,-2,-16
NC(=O)C1(N2CCCCC2)CCN(Cc2nc(-c3cccs3)no2)CC1,-12,-35*,1,1,1,8
Cc1nc2c3ccccc3nc(NNC(=O)CCC(=O)N3CCCC(C)C3)n2n1 (stereo not given),1,-27*,2,-11,-1,/
CCOc1ccc(NC(=O)c2cc3c(C)nc4ccccc4c3o2)cc1,5,-4,1,0,1,55*
CC1(C)Cc2c(sc3nc[nH]c(=O)c23)CO1,5,-1,-3,7,1,-8
COc1ccccc1N(CC(=O)NC1CCCCC1)C(=O)c1csnn1,0,2,6,5,2,-13
O=C(c1ccccc1)c1nn(-c2ccccc2)c(=O)cc1C(F)(F)F,-3,2,-2,-3,8,-2
C[C@@H]1O[C@@H](OC[C@@H]2O[C@H](Oc3c(-c4ccc(O)cc4)oc4cc(O)cc(O)c4c3=O)[C@@H](O)[C@H](O)[C@H]2O)[C@H](O)[C@H](O)[C@H]1O,/,/,0,3,/,/
O=c1cc(-c2ccc(O)c(O)c2)oc2cc(O)cc(O)c12,38,-33*,5,-5,13,8
O=C(CN(Cc1ccco1)C(=O)c1ccccc1F)Nc1ccccc1C(F)(F)F,-1,/,7,7,0,/
Cc1c(C(=O)NCCSCc2c(F)cccc2Cl)cnn1-c1ccc(Cl)cc1,2,-4,2,11,0,52*
CC1(C(=O)Nc2ccc3ccccc3c2)CCC(=O)N1C1CCN(Cc2ccccc2)CC1 (stereo not given),/,/,/,-7,/,/
c1ccc(CCn2nnnc2CN2CCCc3ccccc32)cc1,42*,-6,5,13,42*,11
COc1ccc(NC(=O)/C(C#N)=C\c2ccc(Br)o2)cc1,15,0,0,-6,0,33
CC(C)(C)OC(=O)C[C@@H]1C/C=C\C[C@H](CC(=O)N[C@@H](CO)Cc2ccccc2)C(=O)N[C@H](C(C)(C)C)COC1=O,/,/,-1,-4,/,/
CCCCC(Sc1nc(N)c(NC(=O)c2ccco2)c(=O)[nH]1)C(=O)O (stereo not given),38,1,24,3,31*,/
